# Source: PubChem (Buhrlage Lab, Dana-Farber Cancer Institute and Novartis Institutes for BioMedical Research (Cambridge, Mass))
# Sampled rows, rich in hits. Any-hit rate of the full collection: about 13%.
# USP30 inh: blocks human USP30 ubiquitin-rhodamine cleavage; Q70CQ3; purified USP30, Ub-rhodamine cleavage fluorescence; inhibition, % at 25 µM; 47,000 tested, 5.3% active
# USP28 inh: inhibitors of human USP28 deubiquitinase; Q96RU2; inhibition, % at 25 µM; AID 1645857; purified USP28, Ub-rhodamine cleavage fluorescence, 30 min; 47,000 tested, 3% active
# USP8 inh: human USP8 deubiquitinase inhibition | P40818 | purified USP8, Ub-rhodamine cleavage fluorescence, 30 min | inhibition, % at 20 µM | 47,000 tested, 4.2% active | AID 1645853
# USP17 block: blocks human USP17 ubiquitin-rhodamine cleavage; purified USP17, Ub-rhodamine cleavage fluorescence, 3 h; inhibition, % at 50 µM; 47,000 tested, 6.5% active
# Target sequence (A8MUK1 whole entry, looked up): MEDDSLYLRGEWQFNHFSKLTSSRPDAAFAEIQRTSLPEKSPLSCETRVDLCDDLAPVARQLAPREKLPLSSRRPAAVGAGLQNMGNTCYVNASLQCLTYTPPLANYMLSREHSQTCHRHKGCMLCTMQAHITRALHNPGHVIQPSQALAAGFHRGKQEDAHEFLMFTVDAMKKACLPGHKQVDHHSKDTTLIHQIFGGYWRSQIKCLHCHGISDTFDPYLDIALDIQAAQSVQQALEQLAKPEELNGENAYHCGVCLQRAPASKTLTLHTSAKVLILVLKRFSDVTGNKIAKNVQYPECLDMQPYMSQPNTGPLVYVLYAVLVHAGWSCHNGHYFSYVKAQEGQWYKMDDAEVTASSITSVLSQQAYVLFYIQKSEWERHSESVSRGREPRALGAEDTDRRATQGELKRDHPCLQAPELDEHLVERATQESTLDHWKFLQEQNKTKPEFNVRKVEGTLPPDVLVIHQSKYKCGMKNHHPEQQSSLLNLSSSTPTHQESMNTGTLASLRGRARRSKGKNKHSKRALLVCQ
# The depositor's hits bear a star; x = no result shown. No stated cut-off is given here; in the data, active means inhibition above about 30%; inactive means the rest.
SMILES,USP30 inh,USP28 inh,USP8 inh,USP17 block
CCC(C)C1OC(=O)/C=C/C=C\C=C/C=C/C=C/CC(O)C(C)C(O)CC(O)CC(O)CC(O)CC(O)CC(O)CC(O)/C=C/C1C (configuration not stated),-155.4,-37.8,-209.6,-17.6
Cc1nc(N2CCCC2)ncc1-c1cc(=O)[nH]c(NCCc2ccccc2)n1,63.9*,5.0,13.1,50.2*
CCc1ccc(NC(=O)C2Nc3ccccc3S(=O)(=O)N2)cc1 (configuration not stated),45.7*,22.4,1.7,41.1*
O=C(NCCN1CCOCC1)C1CCN(S(=O)(=O)c2ccc(Cl)cc2)CC1,35.4*,5.9,22.9,13.6
CN(C1CCCC1)C1CCN(C(=O)Nc2ccc(Cl)cc2)CC1,2.4,0.3,-5.2,-5.7
COc1ccc(C(C(=O)NC2CCCCC2)N(C(=O)CCCC(=O)Nc2ccccn2)c2ccccc2OC)cc1 (configuration not stated),17.8,-12.5,11.9,0.9
Cc1ccc(CN2CCCn3nc(C(=O)NCc4ccc(F)cc4)cc3C2=O)cc1,55.5*,13.5,-2.6,37.8*
N=C(N)C1CN(CCNc2ncc(C(F)(F)F)cc2Cl)C(=O)NC1=O (configuration not stated),-174.3,-13.2,-112.3,-21.6
Cc1ccccc1NC(=O)Cn1cc(S(=O)(=O)Cc2ccccc2)c2ccccc21,-68.4,-0.2,35.3*,x
CC(=O)O[C@@H]1OC(=O)[C@](C)(C(C)=O)[C@@H]1C,32.9*,11.4,6.1,39.4*
O=S(=O)(Cc1ccccc1)c1nc2ccccc2n1CCN1CCOCC1,29.0,3.3,1.9,4.5
CC(C)n1nnc2cc(S(=O)(=O)N3CCCC(C(=O)NCCc4ccco4)C3)ccc21 (configuration not stated),-30.2,7.3,16.7,41.6*
Cc1c(-c2noc(-c3ccccc3)n2)nnn1Cc1ccccc1,15.1,10.2,19.5,24.4
Cc1nc(NCc2ccc(Cl)cc2)cc(-c2cncc(-c3cccs3)c2)n1,-69.9,-22.6,-1.3,34.6*
Fc1cccc(Cn2cc(-c3noc(-c4ccncc4)n3)nn2)c1,-7.3,12.3,-2.5,66.5*
COc1ccc(Cc2nnc3c4cnn(-c5ccccc5)c4ncn23)cc1OC,29.6,-0.6,-1.6,12.1
O=C(CNC(=O)c1cc(F)cc(F)c1)Nc1nc2ccccc2[nH]1,16.7,4.6,35.7*,7.8
CC(C)(C)OC(=O)NCc1ccc(C(=O)Nc2ccc(CN3CCOCC3)cc2)cc1,-25.8,-8.8,-13.5,-6.4
Nc1c(-c2ccc(Cl)cc2)cnc2cc(-c3ccc(Cl)c(Cl)c3)nn12,59.6*,24.4,3.8,41.2*
CN1C(=O)[C@H](Cc2ccccc2)N(C)C(=O)[C@@H]2[C@H]1CCN2C(=O)Nc1ccccc1,11.6,9.0,18.0,12.1
O=c1c2[nH]c3ccccc3c2ncn1CCC1=CCCCC1,-6.9,-31.1,-17.6,0.9
Cn1cc2nc(SCC(=O)NCc3ccccc3Cl)n(CC3CC3)c(=O)c2n1,31.5*,14.5,42.2*,29.6
Cc1ccc(C(C)C)cc1OCCOCCN1CCNCC1,26.8,59.5*,-76.8,-11.4
c1ccc(-c2cc(CSc3nc4ccccc4[nH]3)no2)cc1,-33.1,4.3,1.8,32.5*
CCC1=C(c2ccc(C)cc2)S(=O)(=O)NC1=NCC(=O)NCc1cccc(C)c1,14.9,19.8,-0.4,43.7*
SMILES,USP30 inh,USP28 inh,USP8 inh,USP17 block
COc1cc(NC(=O)Cc2ccccc2)ccc1NC(=O)c1cc2ccccc2o1,41.2*,22.3,8.5,70.3*
O=C(COc1nc2ccccc2nc1N1CCOCC1)NCCc1ccc(F)cc1,x,x,-2.7,-16.4
CCOc1ccc(-n2c(SCC(=O)N3CC(=O)Nc4ccccc43)nnc2-c2ccc(OC)cc2)cc1,17.4,35.4*,-1.9,50.7*
O=C(Nc1ccccc1)c1ccc(-c2nc(-c3ccc(Cl)cc3)cs2)cc1,-8.7,-4.2,-1.5,-0.7
CCOC(=O)N1CCC(NC(=O)C2CCCN(c3nc4ccccc4o3)C2)CC1 (configuration not stated),12.4,0.5,0.5,9.5
O=C(NCCN1CCCC1)C1CCN(c2cnc(N3CCCCC3)nc2)CC1,-43.5,77.7*,0.0,-24.9
Nc1nc(CN2CCCC2c2ccc3c(c2)OCCCO3)nc(Nc2ccccc2)n1 (configuration not stated),-336.0,-117.8,-4.2,-93.7
CNC1CCC2(CC1)CN(C(=O)c1cnc(C)nc1C)Cc1ccccc1O2 (configuration not stated),8.1,4.9,-149.7,-14.0
O=C(CC1CCN(C(=O)NC2CCCCC2)CC1)N1CCCC1,10.2,2.3,2.9,0.0
O=C(O)c1cn(Cc2ccc(F)cc2)nc1S(=O)(=O)N1CCCCC1,28.1,4.9,-276.6,-12.9
CC(=O)Nc1ccc(NC(=O)/C(=C/c2ccco2)n2nnnc2-c2ccccc2)cc1,-300.5,-96.6,-108.4,-158.0
O=C(NC1CCCCC1)c1cccc(COc2ccc3c(c2)CCC3)c1,-12.8,-7.6,-22.2,3.7
CC12C(=O)N(C3CCCC3)CC(=O)N1CCc1c2[nH]c2ccccc12 (configuration not stated),x,x,1.2,-5.8
Cc1ccc(Cl)cc1NC(=O)c1ccn(COc2ccccc2F)n1,-0.2,34.9*,-10.4,0.3
COc1cccc(CNC(=O)C2c3ccccc3CC(=O)N2C)c1OC (configuration not stated),4.5,16.0,-46.9,18.9
Cc1ccccc1Cn1cc(C(=O)O)c(S(=O)(=O)N2CCOCC2)n1,-6.4,-10.6,-244.6,-35.6
Cc1ccc2[nH]c(=O)c(-c3nc4ccc(C)cn4c3NCc3ccc(F)cc3)cc2c1,2.2,11.8,77.6*,75.7*
Cc1ccc(NC(=O)C2Nc3ccccc3S(=O)(=O)N2)cc1C (configuration not stated),x,x,0.2,66.4*
COc1ccc(CCNC(=O)CN(c2cc(C)cc(C)c2)S(=O)(=O)c2c(C)noc2C)cc1OC,47.4*,-10.1,-42.7,-0.1
Cc1cccc(Nc2nnc(Cc3ccccc3)c(=O)[nH]2)c1,15.4,7.8,58.7*,4.6
CC(=O)N1CCCc2cc(S(=O)(=O)NCc3ccc4c(c3)OCO4)ccc21,23.8,9.6,13.1,2.2
O=C(NCc1ccc2c(c1)OCO2)c1cccc(-c2cnc(N3CCCC3)nc2)c1,43.1*,13.7,29.5,30.2*
COc1cc2c(cc1OC)CN(C(=O)CCS(=O)(=O)c1ccc(Cl)cc1)CC2,-70.2,-3.9,76.0*,32.1*
COC1=C2CC(C)CC(OC)C(O)C(C)/C=C(\C)C(OC(N)=O)C(OC)/C=C\C=C(/C)C(=O)NC(=CC1=O)C2=O (configuration not stated),-32.8,-4.2,4.4,-13.6
O=C(CS(=O)(=O)c1cn(CC(=O)N2CCOCC2)c2ccccc12)Nc1ccccc1,4.1,1.1,8.9,10.5
CC1CS(=O)(=O)N(c2ccc(C(=O)N(C)Cc3ccccc3)cc2)C1=O (configuration not stated),23.0,5.4,-1.2,5.2
COc1ccccc1CN(C(=O)c1ccco1)C(C(=O)NC1CCCC1)c1ccc(Cl)cc1 (configuration not stated),48.2*,9.7,3.6,13.0
Cc1cccc(NC(=O)CC2Nc3ccccc3OC2=O)c1 (configuration not stated),-40.7,3.9,-17.5,40.5*
Cc1nc(Sc2ccc3ccccc3c2)c2oc3ccccc3c2n1,39.5*,17.7,10.8,42.2*
